TIM10 inh: growth inhibitors of TIM10 yeast strain | 330,000 tested, 1.4% active | inhibition, % at 10 µM | S. cerevisiae TIM10 strain growth, BacTiter-Glo luminescence, 24 h;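 active = inhibition of 40% or more at the single tested concentration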;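 note: wild-type TIM10 isogenic control strain grown at permissive 25 °C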
PfHsp90 set2: growth inhibition of yeast expressing Plasmodium Hsp90; 310,000 tested, 0.32% active; S. cerevisiae expressing PfHsp90, BacTiter-Glo ATP, 48 h; yeast lacking PDR1 and PDR3 efflux regulators; inhibition, % at 9.4 µM;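 active = every replicate shows inhibition above about 80%, whatever the replicate mean, limit read from the data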
SKKanGAS inh: inhibitors of SKKanGAS S. pyogenes growth in kanamycin (SK-promoter or general growth effect); 300,000 tested, 1.3% active; BacTiter-Glo, 6 h; inhibition, % at 7.5 µM;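 active = mean replicate score, as percent of positive control median, at least 50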;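 note: strain carries kanamycin resistance gene driven by streptokinase promoter and grows in 40 µg/ml kanamycin; loss of luminescence reflects streptokinase promoter inhibition or plain growth inhibition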
NLRP3 yeast inh: inhibitors of NALP3 inflammasome in yeast; Yeast reconstituted NLRP3/ASC/caspase-1, beta-gal luminescence, 24 h; inhibition, % at 10 µM; 330,000 tested, 0.39% active;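 active = inhibition of 50% or more; inactive = inhibition below 50%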
tim10-1 inh: inhibits growth of tim10-1 mutant yeast; S. cerevisiae tim10-1 ts strain growth, BacTiter-Glo, 24 h; inhibition, % at 20 µM; 330,000 tested, 2.2% active;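 active = inhibition of at least 40%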;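 note: mutant grown at 25 °C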
tim23-1 inh: growth inhibitors of tim23-1 mutant yeast. S. cerevisiae tim23-1 growth, BacTiter-Glo luminescence, 24 h. inhibition, % at 20 µM. 330,000 tested, 1.3% active;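 active = growth inhibition of the mutant yeast at or above 50%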;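 note: temperature-sensitive mutant grown at 25 °C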
tim23-1 conf: tim23-1 yeast growth inhibition, confirmed. shares compounds with tim23-1 inh. S. cerevisiae tim23-1 growth, BacTiter-Glo luminescence, 24 h. inhibition, % at 20 µM. 4,400 tested, 83% active;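 active = inhibition above about 39% in either of two replicate wells at 20 µM, limit read from the data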;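 note: temperature-sensitive tim23-1 mutant grown at 25 °C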
Numbers stand for hits; 0 = inactive; - = not tested or not shown. The list is not random: actives were taken first. Their share in the collection is about 4.6%.

SMILES	TIM10 inh	PfHsp90 set2	SKKanGAS inh	NLRP3 yeast inh	tim10-1 inh	tim23-1 inh	tim23-1 conf
CCN1CCN(c2ccccc2NC(=O)c2ccc(-n3cccn3)cc2)CC1	0	0	-	0	0	0	-
CCc1ccccc1Oc1coc2cc(O)ccc2c1=O	0	0	0	0	0	0	-
COc1cccc(-c2cc(C(=O)N/N=C/c3ccco3)c3ccccc3n2)c1	0	0	0	0	0	0	-
O=C(Nc1ccc2oc(Cc3ccc(Cl)cc3)nc2c1)c1cccnc1	0	0	0	0	0	59	54
O=C(CCN1CCCCO1)N1CCCC(Nc2ccc(F)cc2)C1 (stereo not given)	0	0	0	0	0	0	-
O=C1C=C(c2ccc3[nH]ccc3c2)C[C@@H](c2ccc(F)cc2)C1	0	0	-	0	0	53.0	50.5
COC(=O)c1c(NS(=O)(=O)Cc2ccccc2)sc2c1CCCC2	0	0	0	0	0	58	52
O=C(/C=C/c1ccccc1)NCCc1c[nH]c2ccccc12	0	0	0	0	0	59.3	59.6
OC[C@@H]1[C@@H](c2ccccc2)C(c2cccc(Cl)c2)=NN1c1ccccc1	0	0	-	-	0	52	47
COC(=O)c1[nH]c2cc(OC)ccc2c1NC(=O)CCN1CCCC(C)(C)C1	0	0	0	0	0	74	0
CCCC(CCC)c1nnc(NC(=O)c2ccco2)s1	0	0	0	0	0	62.0	63.9
OC[C@@H]1[C@@H](c2ccccc2)C(c2ccc(F)cc2)=NN1c1ccccc1	0	0	-	-	0	56	45
COc1cc(C2Nc3cccc4cccc(c34)N2)cc(OC)c1O	0	0	-	0	0	0	-
CCOc1ccc(S(=O)(=O)NCCC(=O)NCC2(N3CCCCC3)CCCCC2)cc1	0	0	0	0	0	0	-
Fc1ccc(CN2CC[C@H]3C=CCc4cccc(c43)C2)cc1	0	0	-	0	0	0	-
COc1ccc(CNC(=O)C2(C)Cc3ccccc3C(=O)O2)cc1 (stereo not given)	0	0	0	0	0	0	-
O=c1[nH]c(-c2ccco2)nc2sc3c(c12)CCCC3	0	0	0	0	0	50	48
c1cncc(CNc2nc(-c3cccnc3)nc3ccccc23)c1	0	0	0	0	0	0	-
COc1ccc(CCNC(=O)C2CCN(S(=O)(=O)c3ccc4nc5c(c(C(=O)O)c4c3)CCCC5)CC2)cc1OC	0	0	0	0	0	0	-
O=[N+]([O-])c1cccc(NC(=S)N2CCc3ccccc3C2)c1	0	0	0	0	0	52	55
CC(C)c1ccc2nc(NC(=O)C3CC3)sc2c1	0	0	0	0	0	51	52
O=C(Nc1nc2cc3c(cc2s1)OCCO3)C1CCCCC1	0	0	-	0	0	57	57
O=C(NCCc1ccccc1)c1cccc2c1C(=O)N(C1CCCCC1)C2	0	0	0	0	0	51	0
C/C(=N\N(c1ccccc1)c1ccccc1)c1ccc(N)cc1	0	0	0	0	0	0	-
CCN(CC)c1ccc(C(=O)N/N=C/c2ccccc2OC(F)F)cc1	0	0	0	0	0	56	66
SMILES	TIM10 inh	PfHsp90 set2	SKKanGAS inh	NLRP3 yeast inh	tim10-1 inh	tim23-1 inh	tim23-1 conf
Cc1ccc(C(C)C)c(OCc2ccc(C(=O)N/N=C/c3ccc(C(=O)O)cc3)cc2)c1	0	0	0	0	0	0	-
Cc1ccc(NC2=C(Cl)C(=O)OC2OC(=O)c2ccccc2)c(C)c1 (stereo not given)	0	0	0	0	0	0	-
C[C@@H]1C=CC(=O)O[C@@H]1c1ccc(C(F)(F)F)cc1	0	-	0	0	0	57	0
COc1cccc(C(=O)Nc2ccc(NC(C)=O)cc2)c1	0	0	0	0	0	0	-
C=CC[C@H](CC(=O)N[C@H](CO)Cc1ccccc1)C(=O)N[C@@H](COC(=O)[C@@H](CC=C)Cc1ccc(F)cc1)Cc1c[nH]c2ccccc12	0	0	-	0	0	0	-
COc1ccccc1-c1nc2ccccc2c(=O)n1NC(=O)c1cccs1	0	0	0	0	0	0	-
CC(C)(C)C(=O)Nc1ccc(S(=O)(=O)Nc2nccs2)cc1	0	0	0	0	0	0	-
CC(C)Cn1c(-c2ccco2)nc2c(c(=O)c3ccccc3n2C)c1=O	0	-	0	0	0	50	0
CC1(C)CC(=O)C(N=Nc2cccnc2)=C(O)C1	0	0	0	0	0	52	0
Cc1ccc(S(=O)(=O)Nc2ccc(-c3csc(-c4ccccc4)n3)cc2)cc1	0	0	0	0	0	0	-
